# Assay outcomes deposited in PubChem BioAssay by Sanford-Burnham Center for Chemical Genomics.
# TIM10 inh: inhibits growth of TIM10 yeast strain; S. cerevisiae TIM10 strain growth, BacTiter-Glo luminescence, 24 h; inhibition, % at 10 µM; 1.4% of 330,000 active;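 active = inhibition of 40% or more at the single tested concentration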;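 note: wild-type TIM10 isogenic control strain grown at permissive 25 °C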
# NALP1 inh: NALP1 inhibition; S. cerevisiae NALP1/ASC/caspase-1 growth, X-gal OD620, 72 h; inhibition, % at 10 µM; 0.61% of 280,000 active; AID 2071; in the data active = inhibition mostly above about 24%, no sharp cut-off; inactive = mostly below about 32%
# tim10-1 inh: growth inhibitors of tim10-1 mutant yeast | inhibition, % at 20 µM | 2.2% of 330,000 active | S. cerevisiae tim10-1 ts strain growth, BacTiter-Glo, 24 h;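 active = inhibition of at least 40%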;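 note: mutant grown at 25 °C; 0% = DMSO wells with yeast and 100% = wells holding no yeast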
# NLRP3 yeast inh: NALP3 inhibition in yeast; Yeast reconstituted NLRP3/ASC/caspase-1, beta-gal luminescence, 24 h; inhibition, % at 10 µM; 0.39% of 330,000 active; AID 2825;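 active = inhibition of 50% or more; inactive = inhibition below 50%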;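 note: plate controls were induced DMSO wells for no effect and uninduced yeast grown without galactose for full effect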
# tim23-1 inh: inhibits growth of tim23-1 mutant yeast | S. cerevisiae tim23-1 growth, BacTiter-Glo luminescence, 24 h | inhibition, % at 20 µM | 1.3% of 330,000 active;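 active = growth inhibition of the mutant yeast at or above 50%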;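 note: temperature-sensitive mutant grown at 25 °C; plate controls were DMSO-treated mutant yeast for no effect and medium wells lacking yeast for full effect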
# tim10-1 conf: tim10-1 yeast growth inhibition, confirmed. inhibition, % at 20 µM. shares compounds with tim10-1 inh. S. cerevisiae tim10-1 ts strain growth, BacTiter-Glo, 24 h. AID 463213. 56% of 7,400 active;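 active = inhibition of yeast growth at or above a set limit in either of two repeat tests at 20 µM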;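 note: tim10-1 mutant grown at permissive 25 °C to find synthetic lethal compounds; 0% = DMSO yeast wells and 100% = medium wells without yeast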
# TIM10 conf: confirmation of TIM10 yeast growth inhibitors; S. cerevisiae tim10 strain growth, BacTiter-Glo luminescence, 24 h; inhibition, % at 10 µM; AID 463215; 63% of 4,600 active; shares compounds with TIM10 inh;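 active = inhibition of yeast growth at or above a set limit in either of two replicates at 10 µM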;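 note: this counterscreen used the strain with wild-type TIM10; 0% = yeast with DMSO and 100% = medium wells lacking yeast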
# tim23-1 conf: confirmation of tim23-1 mutant yeast growth inhibitors; S. cerevisiae tim23-1 growth, BacTiter-Glo luminescence, 24 h; inhibition, % at 20 µM; 83% of 4,400 active; shares compounds with tim23-1 inh;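 active = inhibition above about 39% in either of two replicate wells at 20 µM, limit read from the data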;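 note: temperature-sensitive tim23-1 mutant grown at 25 °C; 0% = DMSO wells with yeast and 100% = medium wells without yeast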
# * marks the source's active call; other numbers are inactive results; nt = not tested or not shown. Most compounds without a hit are left out; they make up all but 4% or so of the library.
SMILES,TIM10 inh,NALP1 inh,tim10-1 inh,NLRP3 yeast inh,tim23-1 inh,tim10-1 conf,TIM10 conf,tim23-1 conf
O=C(Nc1ncc(Cc2ccccc2)s1)c1cccs1,52*,6,51*,40,72*,50*,61*,52*
O=C(CCCCCn1c(=O)[nH]c2ccccc2c1=O)NCCCN1CCN(c2ccccc2F)CC1,9,3,6,10,-12,nt,nt,nt
CCC(=O)NC(=S)NNC(=O)c1ccccc1[N+](=O)[O-],53*,-5,45*,13,56*,76*,60*,64*
Cc1cc(C)n2c(SCC(=O)N(CC(C)C)c3c(N)n(CC(C)C)c(=O)[nH]c3=O)nnc2n1,0,0,14,2,20,nt,nt,nt
COc1ccccc1N(CC(=O)NC1CCCC1)C(=O)c1oc(C(C)(C)C)cc1C,39,5,28,6,41,nt,nt,nt
CC1CCN(c2nnc(-c3ccccc3)c3ccccc23)CC1,12,8,41*,-2,69*,0,nt,34
CC(=O)OC1CCC2(C)C(=CCC3C2CCC2(C)C3CC3OC4(CCC(C)CN4)C(C)C32)C1 (stereo not given),44*,nt,41*,2,42,34*,22,nt
O=C(Nc1nc(=S)ss1)c1ccc(Cl)cc1Cl,nt,-1,nt,nt,nt,nt,nt,nt
Nc1nc(N)c2cc(Sc3ccc4ccccc4c3)ccc2n1,17,9,89*,31,59*,84*,nt,68*
O=C(CSC(=S)N1CCCC1)c1cc(Br)cc(Br)c1O,57*,16,58*,15,52*,46*,48*,66*
Fc1ccc(Sc2nc(-c3ccccc3)nnc2C(F)(F)F)cc1,0,30,60*,16,60*,36*,nt,55*
CC(=O)Oc1c(-c2ccc(Br)o2)oc2ccccc2c1=O,73*,-8,53*,34,65*,60*,78*,86*
Cc1ccc(-c2cn(-c3ccccc3)c(=S)[nH]2)cc1C,48*,8,47*,37,52*,21,42*,49*
S=C(Nc1ccc2nsnc2c1)NC1CCCCC1,54*,17,53*,9,53*,33*,22,57*
CN1C(=O)[C@@H]2[C@@H]3C[C@@H]([C@H]4ON=C(c5ccc(Cl)cc5)[C@@H]34)[C@@H]2C1=O,10,21,1,5,16,nt,nt,nt
Cc1ccccc1-c1nc(CS(=O)(=O)CC(=O)NC2CC2)c(C)o1,-7,18,-5,20,-5,nt,nt,nt
FC(F)(F)c1cccc(Oc2nc(-c3ccccc3)nnc2C(F)(F)F)c1,46*,9,54*,8,55*,48*,38*,46*
COc1ccc(C(C[N+](=O)[O-])c2c(-c3ccccc3)cc3ccccn23)c(OC)c1 (stereo not given),60*,0,70*,13,73*,67*,67*,91*
COc1ccc(NC(=O)Cc2c(F)cccc2Cl)cc1,-1,17,-21,27,11,nt,nt,nt
CSc1ccc(/C=N/NC(=O)CN2CCN(Cc3ccccc3)CC2)cc1,8,30,0,10,17,nt,nt,nt
C[C@@]12C(=O)Nc3ccc(F)cc3C(=O)N1[C@H]1c3ccccc3OC[C@@H]1[C@@H]2c1ccccc1,-1,nt,-3,1,46,nt,nt,nt
CCN(CC)C(=S)NC(=O)c1cc(OC)c(OC)c(OC)c1,7,-10,8,5,9,nt,nt,nt
N/C(=N\OC(=O)c1ccc2c(c1)OCO2)c1cccc(Br)c1,92*,-1,68*,15,78*,48*,96*,88*
COc1ccc(-n2ccnc(SCC(=O)NC3CCCC3)c2=O)cc1OC,16,nt,-2,16,11,nt,nt,nt
Clc1ccc(-c2nnc3sc(-c4ccc(Br)o4)nn23)c(Cl)c1,1,-11,-3,19,-5,nt,nt,nt
